Activity calls are given as the source filed them. Calls follow the shape of the dose curve; as a rule, active = well fitted curve in the direction sought with a large enough effect in the repeat runs; inconclusive = weak or mixed curves; inactive = flat fitted curve, though single readings scatter.
Assay: qHTS assay to test for compound auto fluorescence at 460 nm (blue) in HepG2 cell free culture (AID 720685)
Conditions: Cell-free culture medium, blue autofluorescence 405/460 nm; series mostly up to 91.3 µM
Source text: U.S. Tox21 Program National Center for Advancing Translational Sciences [NCATS] NIH Chemical Genomics Center [NCGC] U.S. Environmental Protection Agency [EPA] National Institutes of Environmental Health Sciences [NIEHS] National Toxicology Program [NTP] U.S. Food and Drug Administration [FDA] Tox21 Assay Overview: Compound auto fluorescence often interferes with screening of the compound library against various biological targets and signaling pathways. Some of these compounds may have fluorophoric properties. Such properties may interfere with the assay outputs resulting in false positives and/or negatives. To decrease such complications and ensure the compound activities are relevant in terms of biological response, the Tox21 10K compound library was screened for auto fluorescence. From the fluorophores used as reporter signals in our screening assays, the auto fluorescence equivalencies of compounds against three fluorophores have been evaluated: Triamterene, Fluorescein and Rose Bengal sodium for blue, green and red fluorescence, respectively. The fluorescence intensities were measured using Excitation/Emission wavelengths at 405/460nm, 485/535nm and 540/590nm for blue, green and red labels, respectively. This assay includes the blue fluorescence data.
Tox21 Assay Protocol Summary: 5 uL of culture medium (MEM containing 10% FBS) per well was dispensed into black wall/clear bottom 1536-well plates using a Multidrop Combi Dispenser (ThermoFisher Scientific, Waltham, MA). After 23 nL compound or DMSO vehicle was transferred into assay plate by a pintool work station (Kalypsys, San Diego, CA), fluorescence intensities in the assay plates were measured by an Envision (PerkinElmer, Shelton, CT) plate reader using three labels for measuring blue, green and red fluorescence at […] 460, 535 and 590nm respectively.

Row | Structure (SMILES) | outcome
1 | O=C(O)C(=O)O | inactive
2 | Cc1cc(=O)n(-c2ccccc2)n1C | inactive
3 | Nc1ccc(S(=O)(=O)c2ccc(N)cc2)cc1 | inactive
4 | CCOc1ccc(NC(=O)CC(C)O)cc1 (stereo not given) | inactive
5 | O=C(O)CS | inactive
6 | Cc1ccc(O)cc1 | inactive
7 | O=c1ccc2ccccc2o1 | inactive
8 | CCCC(CCC)C(=O)O | inactive
9 | O=C(O)CCC(=O)O | inactive
10 | Cc1ccc(S(=O)(=O)NC(=O)NN2CCCCCC2)cc1 | inactive
11 | Nc1ccc(C(=O)O)cc1 | inactive
12 | NC(=O)NC1NC(=O)NC1=O (stereo not given) | inactive
13 | CCCCCCCCCCCCCCCC(=O)O | inactive
14 | NC(=O)c1ccccc1O | inactive
15 | CCCCC1C(=O)N(c2ccccc2)N(c2ccccc2)C1=O | inactive
16 | CCCCC(CC)COC(=O)/C=C/c1ccc(OC)cc1 (stereo not given) | inactive
17 | NS(=O)(=O)c1cc(C(=O)O)c(NCc2ccco2)cc1Cl | inactive
18 | O=C(O)c1cc(N=Nc2ccc(S(=O)(=O)Nc3ccccn3)cc2)ccc1O | inactive
19 | O=S(=O)(O)c1ccc2cc(O)ccc2c1 | inactive
20 | O=NO | inactive

Row | Structure (SMILES) | outcome
21 | CC(C)[C@@H]1CC[C@@H](C)C[C@H]1O | inactive
22 | CC(O)CN(CCN(CC(C)O)CC(C)O)CC(C)O (stereo not given) | inactive
23 | OC(Cn1cncn1)(Cn1cncn1)c1ccc(F)cc1F | inactive
24 | Cc1cc(=O)[nH]c(=S)[nH]1 | inactive
25 | CCC1(c2ccccc2)C(=O)NCNC1=O | inactive
26 | O=C(C1CCCCC1)N1CC(=O)N2CCc3ccccc3C2C1 (stereo not given) | inactive
27 | O=C(O)c1cccc([N+](=O)[O-])c1 | inactive
28 | O=c1cc[nH]c(=S)[nH]1 | inactive
29 | O=C1CN(/N=C/c2ccc([N+](=O)[O-])o2)C(=O)N1 | inactive
30 | COc1c2occc2cc2ccc(=O)oc12 | inactive
31 | C1N2CN3CN1CN(C2)C3 | inactive
32 | O=C(c1ccccc1)C(O)c1ccccc1 (stereo not given) | inactive
33 | Cn1c(=O)c2[nH]cnc2n(C)c1=O | inactive
34 | Cc1ccc(C)c(OCCCC(C)(C)C(=O)O)c1 | inactive
35 | COc1ccc2[nH]cc(CCNC(C)=O)c2c1 | inactive
36 | Nc1ccn([C@H]2CC[C@@H](CO)O2)c(=O)n1 | inactive
37 | C[C@]12C=CC(=O)C=C1CC[C@@H]1[C@@H]2[C@@H](O)C[C@@]2(C)[C@H]1CC[C@]2(O)C(=O)CO | inactive
38 | CNC[C@H](O)c1cccc(O)c1 | inactive
39 | CC(=O)OCC(COC(C)=O)OC(C)=O | inactive
40 | O=C(O)CCCCCCCC(=O)O | inactive

— PubChem BioAssay (Tox21)
